Compounds without any hit were thinned out: in the full panel of roughly 83,000, 20% have a hit.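 Percent growth is the endpoint: 0 to 100 indicates growth inhibition (40 means 60% inhibition), 0 means no net growth, and negative values indicate cell death.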 Calls of active or inactive are those of the source. Rule for the calls: active = growth percent below 10; inactive = the rest.

This experiment deals with HL-60(TB) leukemia. Put plainly: NCI-60 one-dose screen, 48 h (100 = growth as untreated, 0 = no growth, -100 = all killed). The note with it: 10 µM unless noted.
Consider `O=C1/C(=C\c2ccc[nH]2)c2ccccc2N1c1ccccc1`, for which the growth was 94.4% (inactive).
Regarding `CC(=O)Oc1ccc(/C(=C(\C)c2ccc(Cl)cc2)c2ccc(OCCN3CCCCC3)cc2)cc1`, the growth is 27.4% (inactive).
For the compound `Fc1ccccc1CSc1ncnc2nc[nH]c12`, the growth is 90.4% (inactive).
With `CN1CCN(c2nc(-c3csc(-c4cccs4)n3)cc3ccccc23)CC1`, the growth is 34.4% (inactive).
With `CCC(=O)Oc1cc(Cl)c(Cl)cc1Cl` the figure was 106% (inactive); with `COc1ccc(C(=O)c2cc(C)c(OC)c(C)c2)c(OC)c1NC(C)=O`, -26.3% (active); with `Cn1c(O)c(C(/C=C/c2ccccc2)=Nc2ccccc2N)c(=O)n(C)c1=O`, -39.4% (active).
`COc1ccc(/C=C/C(=O)c2ccc(B(O)O)cc2)cc1O`: the growth is 37.7% (inactive).
For `O=C1c2cccnc2C(=O)c2c1c(C(=O)OCCCN1CCOCC1)c1ccccn21`, the growth is -3.63% (active).
With `COC1=CC(=O)C(OC)=C(O)C1=O`, the growth is 107% (inactive).
With `O=C(/C=C/c1ccccc1)Nc1ncc(Cc2ccccc2)s1`, the growth is -45.3% (active).
